Sampled rows, rich in hits. Any-hit rate of the full collection: about 6.9%.
Giardia kill: Small Molecules that selectively kill Giardia lamblia: qHTS. hit rate 0.15% among 340,000. activity change, % at 7.66 µM, hits read low. AID 540267, 2011. Giardia lamblia trophozoite viability; in the data active = activity change below about -80%; inconclusive = between about -30% and that limit;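 also: parasites exposed to compound for two days anaerobically before the ATP read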
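Anaerobic 48 hrs incubation at 37 deg C of 100 trophozoites/well with test compounds; ATPLite 1-Step luminescence, 15-30 min RT, reports cellular ATP as viability.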
Vif-APOBEC3G blk: qHTS for Inhibitors of Vif-A3G Interactions: qHTS | hit rate 0.076% among 410,000 | HeLa A3G-eYFP + Vif (tagged APOBEC3G with the HIV-1 protein that degrades it), YFP fluorescence, overnight | DNA dC->dU-editing enzyme APOBEC-3G (Homo sapiens), Q9HC16 | Potency, µM (series often up to 46.1 µM), actives largely listed as inhibitors; also: nearly all actives have a fitted effect of over 60% in size
Target sequence (Q9HC16 whole entry, looked up): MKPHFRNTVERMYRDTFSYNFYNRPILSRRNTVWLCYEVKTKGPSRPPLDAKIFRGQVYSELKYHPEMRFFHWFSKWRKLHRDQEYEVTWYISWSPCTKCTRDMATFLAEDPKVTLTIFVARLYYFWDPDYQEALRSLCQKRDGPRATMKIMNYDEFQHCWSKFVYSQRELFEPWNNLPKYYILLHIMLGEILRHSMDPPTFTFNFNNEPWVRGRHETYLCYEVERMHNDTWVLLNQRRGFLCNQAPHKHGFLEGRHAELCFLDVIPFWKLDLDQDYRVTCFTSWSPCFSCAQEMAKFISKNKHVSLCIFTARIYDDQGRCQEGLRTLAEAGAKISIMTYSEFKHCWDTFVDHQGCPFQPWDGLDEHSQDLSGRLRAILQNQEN
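Read-out is eYFP fluorescence (Ex 488/Em 500-530) from Vif-expressing HeLa A3G-eYFP cells; more signal means A3G escaped Vif-mediated degradation. Cells plated overnight, compound pinned in, incubated overnight at 37 deg C.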
IL1B secr inh: qHTS for Inhibitors of Inflammasome Signaling: IL-1-beta AlphaLISA Primary Screen; AID 743279, 2014; hit rate 4.7% among 360,000; activity change, % at 57.5 µM; THP-1 LPS/ATP IL-1B secretion, AlphaLISA, 16 h; stronger effect = lower value; in the data active = activity change below about -50%; inconclusive = mostly about -30% to -49%
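Secreted IL-1B measured by AlphaLISA bead assay after 16 h compound exposure of THP-1 cells; compounds (final up to 57.5 uM) added 1 h before LPS (250 ng/mL) and ATP (1.25 mM) stimulation; lower signal means less secretion.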
Vif-APOBEC3F blk: qHTS for Inhibitors of Vif-A3F Interactions: qHTS | HeLa A3F-eYFP + Vif (tagged APOBEC3F with the HIV-1 protein that degrades it), YFP fluorescence increase | Potency, µM (titrated, usually from 46.1 µM) | hit rate 0.2% among 390,000 | AID 602313, 2012; also: nearly all actives have a fitted effect of over 65% in size
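Fluorescence increase (Ex 488/Em 500-530) after overnight compound treatment at 37 deg C flags inhibition of Vif-driven A3F-eYFP loss in stable HeLa A3F-eYFP/Vif cells seeded overnight beforehand.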
SW480 rereplic: A quantitative high throughput screen for small molecules that induce DNA re-replication in SW480 colon adenocarcinoma cells. SW480 DNA re-replication, Hoechst DNA content imaging, 48 h. Potency, µM (doses to about 46.1 µM), most hits filed as activators. hit rate 1.8% among 340,000. AID 624297, 2012; also: nearly all actives have a fitted effect of over 55% in size
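Readout is total intensity of Hoechst-stained nuclei, excited at 405 nm and collected at 500-530 nm. Compound treatment lasted 48 hr at 37 C in 5% CO2 before staining.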
MCF10A rerep: A quantitative high throughput screen for small molecules that induce DNA re-replication in MCF 10a normal breast cells | hit rate 2.9% among 350,000 | MCF 10A DNA re-replication, Hoechst nuclear intensity, 48 h | Potency, µM (titrated, usually from 46.1 µM), actives largely listed as activators; also: nearly all actives have a fitted effect of over 50% in size
Numbers stand for hits; . = inactive; ? = inconclusive; / = no result given; [ ] = another dose, or the depositor's remark. Unless noted, calls follow the shape of the dose curve; as a rule, active = well fitted curve in the direction sought with a large enough effect; inconclusive = small, poorly fitted or top-dose-only effect, or another doubt; inactive = no such curve, though single readings can be large; an effect the other way counts as inactive or inconclusive.

SMILES	Giardia kill	Vif-APOBEC3G blk	IL1B secr inh	Vif-APOBEC3F blk	SW480 rereplic	MCF10A rerep
O=C(COc1ccc(Cl)cc1Cl)NC(=O)N1CCCCC1	.	.	.	.	.	?
Cc1ccc(-n2c(-c3ccc(Br)cc3)c[n+]3c2CCc2ccc4cccnc4c2-3)cc1	.	.	-104.5	.	.	?
CC(C)(C)NCCOCCOc1ccc(Cl)cc1C(C)(C)C	.	.	.	.	.	.
O=C(Nc1ccc(F)cc1F)c1ccc2c(c1)[nH]c(=O)n2Cc1ccc(F)cc1	.	.	.	.	.	5.8µM
O=C1S/C(=C\c2ccc(Cl)cc2)C(=O)N1CCn1cnnn1	.	.	-61.5	.	.	.
CCN1CCN(CCCNC(=O)c2ccc3c(c2)NC(=O)c2ccccc2S3)CC1	.	.	.	.	.	.
CCN(CC)C(=O)c1ccc(S(=O)(=O)Cc2ccc(C)cc2)c([N+](=O)[O-])c1	.	.	-68	.	.	?
COc1ccc(C2CC(O)(c3ccccc3)Oc3cc(OC)cc(OC)c32)cc1 (configuration not stated)	.	.	?	?	.	21µM
CCOc1ccc(CCNC(=O)CCc2c(C)nc3c(c(C)nn3-c3ccccc3)c2C)cc1OCC	/	.	/	.	/	/
COc1ccc(C)cc1S(=O)(=O)N(C)CC(=O)N1CCCCC1	.	.	.	.	.	.
CC(C)(C)c1ccc(C(=O)Nc2ccc(Oc3cccnc3)nc2)cc1	.	.	-73.4	.	.	.
Cc1ccc(C)c(OCc2cc(C(=O)N3CCOCC3)no2)c1	.	.	.	.	.	18µM
Cc1ccccc1C(=O)Nc1cccc(NC(=O)c2ccc(C(C)(C)C)cc2)c1	/	.	/	.	/	/
CCc1cc(OCCN(C)C)ccc1Cl	.	.	.	.	.	.
CCCCOc1ccc(CSC(CC(=O)O)C(=O)O)cc1 (configuration not stated)	.	.	.	.	.	.
CNC(=O)C1(C(F)(F)F)C/C(=C\Cc2ccccc2)CCCO1 (configuration not stated)	.	.	/	/	/	/
CCOC(=O)/C(=C\c1ccc(OC(F)F)cc1)C1=Nn2c(nnc2-c2ccc(Cl)cc2)SC1	.	.	-102	.	16µM	5.2µM
O=C(OCc1cccc(Cl)c1)c1cc([N+](=O)[O-])ccc1N1CCOCC1	.	.	?	.	?	?
O=C(Nc1ccc(F)cc1)C1CCN(c2nc3ccccc3nc2C(F)(F)F)CC1	/	.	/	.	/	/
Cc1cccc(C)c1NC(=O)C(c1cccc2ccccc12)n1c(=O)c(-c2cc3ccccc3[nH]2)nc2ccccc21 (configuration not stated)	/	/	.	/	/	/
Cc1oc2ccc(O)c(CN3CCN(C)CC3)c2c1C(=O)Nc1cccc(Cl)c1C	/	.	/	.	/	/
COc1cccc(NC(=O)Cn2cc(C(=O)C3CCCCC3)c3ccccc32)c1	/	.	/	.	/	/
Cc1cccc(CCN2C(Nc3ccccc3)=NC[C@@H]2CC(C)C)c1	.	.	-54	.	?	?
CNC[C@@H](CC1CCCCC1)NC[C@H](CC(C)C)NCCc1cccc(C(F)(F)F)c1	?	.	-111	.	?	7.3µM
Cc1ccccc1C(=O)N1CCN(c2ccc(NC(=O)c3ccc4c(c3)OCCO4)cc2)CC1	.	.	?	.	.	16µM
SMILES	Giardia kill	Vif-APOBEC3G blk	IL1B secr inh	Vif-APOBEC3F blk	SW480 rereplic	MCF10A rerep
CCOC(=O)c1ccc(Nc2nc(N3CCOCC3)nc(N3CCOCC3)n2)cc1	.	.	.	.	?	?
CCCN1C/C(=C/c2cccc([N+](=O)[O-])c2)C(=O)/C(=C/c2cccc([N+](=O)[O-])c2)C1	.	?	-94	.	1.6µM	0.92µM
CCn1c(/C=C/c2ccccc2Cl)nc2ccccc2c1=O	.	.	?	.	?	16µM
COC(=O)C[C@H]1c2cc(F)ccc2S(=O)(=O)N1C1CC1	/	.	/	/	/	/
CC(C)CC(N)c1csc(Nc2cc(Oc3ccccc3)ncn2)n1 (configuration not stated)	/	.	.	/	/	/
COc1ccccc1C(C)NCC(=O)c1c(C)[nH]c2ccccc12 (configuration not stated)	/	.	/	/	/	/
CCOC(=O)C1(C(=O)OCC)NC(=O)CC1CC (configuration not stated)	.	.	.	.	.	.
CCCc1ccc(C(=O)O)cc1	/	/	/	/	.	.
CSc1nnc(C)c(/C=C/Nc2ccc(F)cc2F)n1	.	.	.	.	.	18µM
Cc1ccccc1-c1nn2c(=O)cc(CN3CCN(C(=O)c4ccccc4Br)CC3)nc2s1	/	.	/	.	/	/
COc1ccc(CNC(=O)c2ccc3c(c2)CCN3S(=O)(=O)c2ccc(Cl)cc2)cc1	/	.	/	.	/	/
NCC(c1ccc(Cl)cc1Cl)c1c[nH]c2ccccc12 (configuration not stated)	.	.	-88	.	?	?
CSc1ccc(S(=O)(=O)NCC(=O)OCC(=O)N2CCCC2=O)cc1[N+](=O)[O-]	.	.	-96	.	.	?
c1ccc(-n2cnnn2)cc1	/	/	/	/	.	.
Cc1nn(Cc2ccc(Cl)cc2Cl)c(C)c1NC(=O)CCl	.	.	-100.6	.	.	?
Cc1ccc(CNC(=O)C2CCN(c3nc4ccc(C)cc4[nH]3)CC2)cc1	/	.	/	.	/	/
CC(O)CNCCCCOc1ccc(OCc2ccccc2)cc1 (configuration not stated)	.	.	-56	.	.	.
Oc1ccc(/C=N/Nc2ccc(C(F)(F)F)cn2)cc1	.	.	-94.8	.	9.2µM	.
CC1=CC(C)(C)Nc2ccc(OC(=O)CCN3C(=O)c4ccccc4C3=O)cc21	.	11µM	-99	?	9.2µM	6.5µM
C/C(=N\NC(=O)CNc1ccc(F)cc1)c1cc2ccccc2o1	.	.	.	.	.	.
Cc1cc(=O)oc2c(N)nccc12	/	.	-105	/	/	/
CCOCCCn1c(=N)c(C(=O)NCCN2CCOCC2)cc2c(=O)n3cccc(C)c3nc21	.	.	.	.	.	2.9µM
O=c1cc(-c2ccccc2)nc(SCc2nc(-c3cccc(C(F)(F)F)c3)no2)[nH]1	/	.	/	.	/	/
COCCCn1c(SCc2ccccc2F)nc2c(sc3ccccc32)c1=O	/	.	/	.	/	/
COC(=O)c1sc2nc(-c3ccco3)ccc2c1N	?	.	.	.	.	.
